Measured values taken from PubChem BioAssay AID1159580 (chemical genetic matrix, 2015).
The whole screen tested about 5,500 compounds, of which about 2,000 (36%) were called active. Inconclusive results (about 18%) are left out. Some of the results follow. Values without a mark were called inactive. Cut-off read from the data, not from the text of the source: active = normalized growth mostly below about 0.91 (no sharp cut-off); inconclusive = no clear call, values can overlap the other calls; inactive = mostly above about 0.92.

Experiment: chemical genetic growth profiling, strain panel (AID 1159580);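 note: tested at 20 µM; growth read once vehicle control cultures reached saturation at 30 °C; 1 = growth at the plate median or of vehicle wells; lower values mean less growth of the strain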
Conditions: growth OD
[1] = S. cerevisiae deletion strains, locus YAL013W, strain DEP1, active compounds read low
[2] = S. cerevisiae deletion strains, locus YBR229C, strain ROT2, active compounds read low
[3] = S. cerevisiae deletion strains, locus YDL101C, strain DUN1, active compounds read low
[4] = S. cerevisiae deletion strains, locus YDR150W, strain NUM1, active compounds read low
[5] = S. cerevisiae deletion strains, locus YEL061C, strain CIN8, active compounds read low
[6] = S. cerevisiae deletion strains, locus YGR078C, strain PAC10, active compounds read low
[7] = S. cerevisiae deletion strains, locus YHR030C, strain SLT2, active compounds read low
[8] = S. cerevisiae deletion strains, locus YHR087W, strain rtc3, active compounds read low
[9] = S. cerevisiae deletion strains, locus YJR043C, strain POL32, active compounds read low
[10] = S. cerevisiae deletion strains, locus YJR075W, strain HOC1, active compounds read low
[11] = S. cerevisiae deletion strains, locus YLR039C, strain RIC1, active compounds read low
[12] = S. cerevisiae deletion strains, locus YLR058C, strain SHM2 (second series), active compounds read low
[13] = S. cerevisiae deletion strains, locus YLR085C, strain ARP6, active compounds read low
[14] = S. cerevisiae deletion strains, locus YLR262C, strain YPT6, active compounds read low
[15] = S. cerevisiae deletion strains, locus YML094W, strain GIM5, active compounds read low
[16] = S. cerevisiae deletion strains, locus YMR219W, strain ESC1, active compounds read low
[17] = S. cerevisiae deletion strains, locus YMR263W, strain SAP30, active compounds read low
[18] = S. cerevisiae deletion strains, locus YNL128W, strain TEP1, active compounds read low
[19] = S. cerevisiae deletion strains, locus YNL153C, strain GIM3, active compounds read low
[20] = S. cerevisiae deletion strains, locus YNL298W, strain CLA4 (second series), active compounds read low
[21] = S. cerevisiae deletion strains, locus YNL322C, strain KRE1, active compounds read low
[22] = S. cerevisiae deletion strains, locus YNR030W, strain Alg12, active compounds read low
[23] = S. cerevisiae deletion strains, locus YPL055C, strain LGE1, active compounds read low
[24] = S. cerevisiae deletion strains, locus YPR135W, strain CTF4, active compounds read low
[25] = S. cerevisiae deletion strains, locus YAL040C, strain CLN3, active compounds read low
[26] = S. cerevisiae deletion strains, locus YCL061C, strain MRC1 (second series), active compounds read low
[27] = S. cerevisiae deletion strains, locus YER002W, strain NOP16, active compounds read low
[28] = S. cerevisiae deletion strains, locus YNL175C, strain NOP13, active compounds read low
[29] = S. cerevisiae deletion strains, locus YNL197C, strain WHI3, active compounds read low
[30] = S. cerevisiae deletion strains, locus YNL224C, strain SQS1, active compounds read low
[31] = S. cerevisiae deletion strains, locus YOR083W, strain WHI5 (second series), active compounds read low
[32] = S. cerevisiae deletion strains, locus YPL241C, strain CIN2, active compounds read low

COc1ccccc1C1CCN(C(=O)c2ccc(F)cc2)CC1
normalized growth [1]: 0.981
normalized growth [2]: 0.986
normalized growth (S. cerevisiae deletion strains, locus YCL061C, strain MRC1, active compounds read low): 0.989
normalized growth [3]: 0.994
normalized growth (S. cerevisiae deletion strains, locus YDL134C, strain PPH21, active compounds read low): 0.983
normalized growth [4]: 0.988
normalized growth [5]: 0.965
normalized growth [6]: 0.982
normalized growth [7]: 0.754
normalized growth [8]: 1.01
normalized growth [9]: 0.987
normalized growth [10]: 1
normalized growth [11]: 1.03
normalized growth [12]: 0.981
normalized growth [13]: 0.901
normalized growth [14]: 1.01
normalized growth [15]: 0.944
normalized growth [16]: 0.976
normalized growth [17]: 0.994
normalized growth [18]: 0.986
normalized growth [19]: 0.989
normalized growth [20]: 0.982
normalized growth [21]: 0.978
normalized growth [22]: 0.967
normalized growth (S. cerevisiae deletion strains, locus YOL006C, strain TOP1, active compounds read low): 0.852
normalized growth [23]: 0.926
normalized growth [24]: 0.975

COc1ccccc1N1CCN(CCCCNC(=O)c2ccc3ccccc3c2)CC1
normalized growth [25]: 0.951
normalized growth [26]: 0.988
normalized growth (S. cerevisiae deletion strains, locus YDR363W, strain ESC2, active compounds read low): 1.03
normalized growth [27]: 0.996
normalized growth [6]: 0.981
normalized growth [17]: 0.978
normalized growth (S. cerevisiae deletion strains, locus YMR307W, strain GAS1, active compounds read low): 0.995
normalized growth [28]: 1.03
normalized growth [29]: 1.01
normalized growth [30]: 0.983
normalized growth [31]: 1.06
normalized growth [23]: 0.999

COc1ccccc1C1CCN(Cc2ccc3ccccc3c2)CC1
normalized growth [1]: 0.981
normalized growth [2]: 0.965
normalized growth [3]: 0.973
normalized growth [4]: 1
normalized growth [5]: 0.915
normalized growth [6]: 0.986
normalized growth [7]: 0.529 (active)
normalized growth [8]: 0.987
normalized growth [9]: 1.01
normalized growth [10]: 0.99
normalized growth [11]: 0.98
normalized growth [12]: 0.985
normalized growth [13]: 0.91
normalized growth [14]: 0.904
normalized growth [15]: 0.885
normalized growth [16]: 1
normalized growth [17]: 1.01
normalized growth [19]: 0.962
normalized growth [20]: 0.888
normalized growth [21]: 0.989
normalized growth [22]: 0.963
normalized growth [23]: 1.02
normalized growth [32]: 0.911
normalized growth [24]: 0.773
normalized growth (S. cerevisiae strains, strain wild type, active compounds read low): 0.885 (active)

Nc1cc(Cl)c(NC2=NCCN2)c(Cl)c1
normalized growth [25]: 0.982
normalized growth [26]: 1
normalized growth [27]: 1
normalized growth (S. cerevisiae deletion strains, locus YGR229C, strain SMI1, active compounds read low): 1.01
normalized growth [10]: 0.998
normalized growth [18]: 1
normalized growth [19]: 0.987
normalized growth [28]: 1.02
normalized growth [29]: 1
normalized growth [30]: 1.02
normalized growth [31]: 1.04
normalized growth [32]: 1
